# Results from PubChem BioAssay (Tox21).
# Inconclusive results are not listed. Calls of active or inactive are those of the source. The call rests on the fitted dose curve; in most records, active means well fitted inhibition curve with a large enough effect in the signal ratio in the repeat runs (not every such curve was filed as active); inconclusive means weak or mixed curves, or effect the other way; inactive means no such curve, though single readings can be large or run the other way; the % refers to the signal ratio.
# Target: Glucocorticoid receptor (Homo sapiens) (UniProt P04150)
# Sequence (P04150 whole entry, looked up): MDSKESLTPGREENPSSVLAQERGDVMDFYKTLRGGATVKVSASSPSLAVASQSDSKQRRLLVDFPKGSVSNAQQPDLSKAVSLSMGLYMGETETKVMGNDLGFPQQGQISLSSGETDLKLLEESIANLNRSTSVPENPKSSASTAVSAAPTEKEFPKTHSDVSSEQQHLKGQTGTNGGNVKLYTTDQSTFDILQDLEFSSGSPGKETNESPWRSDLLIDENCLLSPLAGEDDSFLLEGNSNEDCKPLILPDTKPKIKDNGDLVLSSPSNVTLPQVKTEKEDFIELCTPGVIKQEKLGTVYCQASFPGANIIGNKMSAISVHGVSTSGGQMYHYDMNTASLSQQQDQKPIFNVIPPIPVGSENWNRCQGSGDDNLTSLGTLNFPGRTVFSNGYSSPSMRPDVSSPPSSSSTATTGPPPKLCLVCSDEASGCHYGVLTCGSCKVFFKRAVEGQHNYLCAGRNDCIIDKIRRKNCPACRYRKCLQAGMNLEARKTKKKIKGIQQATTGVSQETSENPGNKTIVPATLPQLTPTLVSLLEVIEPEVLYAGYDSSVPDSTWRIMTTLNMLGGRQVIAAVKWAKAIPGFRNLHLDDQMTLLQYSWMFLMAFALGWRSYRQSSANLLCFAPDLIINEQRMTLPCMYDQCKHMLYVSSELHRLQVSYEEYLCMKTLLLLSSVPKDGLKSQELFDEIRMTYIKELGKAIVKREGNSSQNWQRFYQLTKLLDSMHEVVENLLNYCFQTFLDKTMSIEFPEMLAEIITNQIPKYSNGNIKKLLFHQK
# Assay: qHTS assay to identify small molecule antagonists of the glucocorticoid receptor (GR) signaling pathway (AID 720692)
# Conditions: GR-bla HeLa, beta-lactamase FRET ratio, dexamethasone-stimulated, 18 h; series mostly up to 58.5 µM; activity change, negative = inhibition: at the top concentration
# Source text: U.S. Tox21 Program National Center for Advancing Translational Sciences [NCATS] NIH Chemical Genomics Center [NCGC] U.S. Environmental Protection Agency [EPA] National Institutes of Environmental Health Sciences [NIEHS] National Toxicology Program [NTP] U.S. Food and Drug Administration [FDA] Tox21 Assay Overview: The Glucocorticoid receptor (GR) is one of the members of the nuclear receptor family of ligand-dependent transcription factors. GR plays a critical role in carbohydrate, protein and lipid metabolisms and programmed cell death. CellSensor GR-bla HeLa cell line (Invitrogen) contains a beta-lactamase reporter gene under the control of the glucocorticoid response element stably integrated into HeLa cells, a cervical cancer cell line that expresses glucocorticoid receptor. The activation of the reporter gene under culture conditions can be detected by fluorescence intensity. This cell line has been used to screen the Tox21 10K compound library and to identify the compounds that inhibit the GR signaling.
# Tox21 Assay Protocol Summary: The GR-bla HeLa cells were dispensed at 1500 cells/5 ul/well in 1536-well black wall/clear bottom plates using a Multidrop Combi (ThermoFisher Scientific, Waltham, MA) dispenser. After the assay plates were incubated at a 37 C/5% CO2 incubator for 4 hours, 23 nL of compounds dissolved in DMSO, positive controls or DMSO only was transferred to the assay plate by a pintool station (Kalypsys, San Diego, CA), followed by addition of 1 uL of dexamethasone (5 nM, final concentration in the well). The plates were incubated at 37 C for 18 hours. After 1 uL of LiveBLAzerTM B/G FRET substrate was added using a Flying Reagent Dispenser (Aurora Discovery, San Diego, CA), the plates were incubated at room temperature for 2 hours, and fluorescence intensity was measured by an Envision plate reader (PerkinElmer, Shelton, CT).
# On the % scale 0 is the no-effect control and ±100 the full control effect; potency means the concentration at half of the fitted maximal effect.
SMILES,"activity change, negative = inhibition",Potency
CC(C)(C(=O)c1cccnc1)c1cccnc1,1.72% [at 27 µM] (inactive),–
CCCCCCOC(=O)CCCCC,2.67% (inactive),–
CCC(CO)(CO)CO,-14.3% [at 78.9 µM] (inactive),–
CCC(C)(C)C(=O)O,-10.4% (inactive),–
COC(=O)C1=C(C)NC(C)=C(C(=O)OC(C)(C)CN(C)CCC(c2ccccc2)c2ccccc2)C1c1cccc([N+](=O)[O-])c1 (stereo not given),–,6.74 µM (active)
COc1ccc(N)c([N+](=O)[O-])c1,20.3% (inactive),–
CC(C)(O)c1coc(S(=O)(=O)NC(=O)Nc2c3c(cc4c2CCC4)CCC3)c1,0.858% (inactive),–
CC(C)C(O)C(C)(C)CO (stereo not given),19.9% [at 78.9 µM] (inactive),–
C1CCCCC1,3.63% [at 78.9 µM] (inactive),–
Cc1ccc(Nc2c(F)cccc2Cl)c(CC(=O)O)c1,-16% (inactive),–
Nc1ccc(F)cc1,-13% [at 78.9 µM] (inactive),–
CCCCOC(=O)CCCCC(=O)OCCCC,4.45% (inactive),–
COc1cc(C(C)=O)ccc1OCCCN1CCC(c2noc3cc(F)ccc23)CC1,5.08% (inactive),–
O=c1[nH]c2cc(C(F)(F)F)c(N3CCOCC3)cc2n(CP(=O)(O)O)c1=O,8.52% (inactive),–
CCN(CC)c1ccc(C(=C2C=CC(=[N+](CC)CC)C=C2)c2ccc(S(=O)(=O)O)cc2S(=O)(=O)[O-])cc1,-11% (inactive),–
[Cl][Nd]([Cl])[Cl],-4.89% (inactive),–
CC1CCCC(=O)C1=O (stereo not given),-0.205% (inactive),–
C=Cc1ccc(OC(C)=O)cc1,-0.114% (inactive),–
O=C(c1ccccc1)c1ccc(O)cc1,-1.62% [at 78.9 µM] (inactive),–
CS(=O)(=O)c1ccc([C@@H](C[C@H]2CCC(=O)C2)C(=O)Nc2cnccn2)cc1Cl,5.54% (inactive),–

SMILES,"activity change, negative = inhibition",Potency
Cc1ccccc1S(N)(=O)=O,2.13% (inactive),–
CN(C)CC/C=C1\c2ccccc2Sc2ccc(Cl)cc21,1.49% (inactive),–
Cc1ccc(S(=O)(=O)NC(=O)NC2CCCCC2)cc1,-1.62% (inactive),–
CC1C(C)(C)C2=C(C(=O)CCC2)C1(C)C (stereo not given),7.04% (inactive),–
C=CC(=O)O,–,inactive
CCO[Si](C)(CCCOCC1CO1)OCC (stereo not given),3.58% (inactive),–
CC(=O)NNC(C)=O,2.61% [at 78.9 µM] (inactive),–
Cc1cc([N+](=O)[O-])ccc1N,9.03% (inactive),–
Nc1ccc(S(=O)(=O)NCc2ccccc2)cc1,0.0514% (inactive),–
Cc1ccc(Cl)cc1N,-1.77% [at 78.9 µM] (inactive),–
c1ccc2sc(SSc3nc4ccccc4s3)nc2c1,-12.8% (inactive),–
c1ccc(CNc2ncnc3c2ncn3C2CCCCO2)cc1 (stereo not given),24.3% (inactive),–
O=NN(CCCl)C(=O)NCCCl,0.247% (inactive),–
O=C(O)CCC(=O)c1ccc(-c2ccccc2)cc1,-12.8% [at 27 µM] (inactive),–
CC(C)N=C=NC(C)C,1.04% (inactive),–
CCCCCCCC(=O)OCCCCCC,-5.94% (inactive),–
Nc1ccn([C@H]2CS[C@@H](CO)O2)c(=O)n1,–,inactive
CC(=O)OCCC1CCCCC1,6.7% (inactive),–
O=C1OC[C@H](Cc2cccc(O)c2)[C@H]1Cc1cccc(O)c1,17.7% [at 27 µM] (inactive),–
COC(OC)OC,3.63% (inactive),–
